The whole screen tested about 87,000 compounds, of which about 540 (0.62%) were called active. No rule for the calls is given here. Shown is part of a subset that was picked to be rich in actives. Entries with a potency or affinity are not part of this list.
experiment: MT1-MMP gene expression reporter suppression – cell-based, luciferase reporter, luminescence (AID 618); conditions: MT1-MMP promoter luciferase reporter cells;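 also: actives suppress MT1-MMP promoter-driven transcription so potencies describe inhibitors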

Row | SMILES | outcome
1 | CCCCOc1cccc(C(=O)O)c1 | inactive
2 | Cc1cc(S(=O)(=O)Nc2ccc(N(C)C)cc2)c(C)s1 | inactive
3 | C/C(=N\NC(=O)C1COc2ccccc2O1)c1cccs1 (stereo not drawn) | inactive
4 | Fc1ccc(Nc2nc(N3CCOCC3)c3ccccc3n2)cc1 | inactive
5 | CS(=O)(=O)Nc1ccc(C(=O)Nc2ccc3c(c2)OCCO3)cc1 | inactive
6 | Cc1sc2ncnc(Oc3ccc(-n4ccnc4)cc3)c2c1C | inactive
7 | Cc1cc(C(=O)CN2C(=O)c3ccccc3S2(=O)=O)c(C)n1-c1ccccc1 | active
8 | Cc1ccccc1-n1nc(C(=O)c2cccs2)cc(-c2nc3ccccc3[nH]2)c1=N | inactive
9 | c1ccc2sc(N3CCOCC3)nc2c1 | inactive
10 | O=C(O)CCCc1nc(-c2ccccc2)no1 | inactive
11 | COc1ccc(NC(=S)N/C(=N/CS(=O)(=O)c2ccccc2)c2ccccc2)cc1 | inactive
12 | Cc1cccnc1NC(=O)C1CCN(S(=O)(=O)c2cccs2)CC1 | inactive
13 | O=S(=O)(Nc1ccccn1)c1ccc(C2CCCCC2)cc1 | inactive
14 | CC(=O)N(Cc1ccc(F)cc1)C1=C(NCc2ccccc2)C(=O)c2ccccc2C1=O | active
15 | COCCCNS(=O)(=O)c1ccc2c(c1)CCN2C(C)=O | inactive
16 | Cc1cccc(C)c1NC(=O)Cn1c(CN2CCCCC2)nc2ccccc2c1=O | inactive
17 | COC(=O)c1nn(-c2c(C)n(C)n(-c3ccccc3)c2=O)cc1O | inactive
18 | C=CCn1c(/N=C/c2ccc(N(C)C)cc2)nc2ccccc21 | inactive
19 | O=C(Nc1ccccc1)NC1CC2CCC(C1)N2Cc1nnnn1Cc1ccc2c(c1)OCO2 (stereo not drawn) | inactive
20 | O=C(Nc1ccc(N2CCCC2)cc1)c1cccc(F)c1 | active
21 | O=C(C1c2ccccc2Oc2ccccc21)N1CCN(c2ccc(Cl)cc2)CC1 | inactive

Row | SMILES | outcome
22 | CCOC(=O)c1sc2nc3c(cc2c1N)COC(C)(CC)C3 (stereo not drawn) | inactive
23 | O=C(CCSCCc1ccccn1)Nc1ccc(Br)cn1 | inactive
24 | Cc1ccc(C(=O)CC(=O)c2cc(Cl)ccc2O)cc1 | inactive
25 | c1cnc(N2CC[N+]3(CCCC3)CC2)nc1 | inactive
26 | O=C1/C(=C\Nc2ccc(OC(F)(F)F)cc2)CCN1c1ncccn1 | inactive
27 | C=CCc1c(C)c(C#N)c2nc3ccccc3n2c1N1CCN(C)CC1 | inactive
28 | COc1ccc(NC(=O)N2c3ccccc3CC2C)cc1OC (stereo not drawn) | inactive
29 | Clc1ccccc1OCc1nc(-c2ccncc2)no1 | inactive
30 | CCc1ccc(NC(=O)C(=O)NCCN2CCN(C(=O)c3ccco3)CC2)cc1 | inactive
31 | CCn1c(=O)n(CC(=O)NC2CCCC(C)C2C)c(=O)c2ccccc21 (stereo not drawn) | inactive
32 | CSCCC1C(=O)OC2(C)CC(C)(C)NC(=S)N12 (stereo not drawn) | inactive
33 | COc1cc(-c2nc(S(=O)(=O)c3ccc(C)cc3)c(N(C)C)o2)cc(OC)c1OC | inactive
34 | O=C(NCCOc1ccccc1)c1ccc2c(c1)OCO2 | active
35 | Cc1cc(NCCCn2ccnc2)n2ncc(-c3ccccc3)c2n1 | active
36 | O=C(Nc1ccccc1C(=O)N1CCN(c2ccccc2)CC1)c1ccco1 | inactive
37 | CC(=O)N(/N=C1\Sc2ccccc2C1=O)c1cccc(C)c1 | inactive
38 | COc1ccc2[nH]c3nc(SCc4nnc(-c5ccc(C)cc5)o4)nnc3c2c1 | inactive
39 | CN=c1scc(C)n1/N=C/c1ccc(O)cc1O | active
40 | Cc1cc(/C=N/n2cnnc2)c(C)n1-c1ccc(OCc2ccc(Cl)cc2)cc1 | inactive
41 | CC(C)c1nc(=S)c2ccccc2[nH]1 | inactive
42 | CC(=O)c1c(C)[nH]c(C(=O)Nc2ccc(C)cn2)c1C | active

Row | SMILES | outcome
43 | OCCN1CCN(CCCN2c3ccccc3Sc3ccc(Cl)cc32)CC1 | inactive
44 | O=C(COc1c(F)c(F)c(C(F)(F)F)c(F)c1F)Nc1ccc(N2CCOCC2)c(Cl)c1 | inactive
45 | Cc1ccc(C(C)C)c(OCCN)c1 | inactive
46 | O=C(O)Cc1ccc(NC(=O)c2ccc(NC(=O)c3ccco3)cc2)cc1 | inactive
47 | Cc1noc(C)c1CSc1nc2ccccc2c(=O)n1-c1ccccc1 | inactive
48 | COC(=O)c1noc(-c2ccc(C)cc2)n1 | inactive
49 | CCN1CCN(/C=N/c2nc(C)cs2)CC1 | inactive
50 | CCOc1ccc(NC(=O)c2ccncc2)cc1 | inactive
51 | Cc1ccccc1S(=O)(=O)Cc1ccc(C(=O)N2CC(C)CC(C)C2)o1 (stereo not drawn) | inactive
52 | O=C(O)c1cccc(-c2nnn(Cc3ccccc3)n2)c1 | inactive
53 | O=C(CNC(=O)c1ccc(Br)o1)Nc1cccc(-c2cnc3ccccc3n2)c1 | inactive
54 | COc1ccc(C(=O)/C=C/Nc2cccc(C)n2)cc1OC | inactive
55 | CCCCc1ccc(-c2nc(N)n[nH]2)cc1 | inactive
56 | COc1ccc(-n2nnnc2SCC(=O)NCCc2ccc(OC)c(OC)c2)cc1 | inactive
57 | COC(=O)c1ccc(Oc2nc(C)cc(Oc3ccccc3)n2)cc1 | inactive
58 | c1ccc2nc(-c3nc4ccccc4[nH]3)ccc2c1 | active
59 | Cc1ccc(C(=O)N2CCN(c3cccc(Cl)c3)CC2)cc1C | inactive
60 | O=C(Nc1ccc(N2CCCCC2)c(C(=O)O)c1)c1ccco1 | inactive
61 | CCCCCn1c(N)c(-c2nc3ccccc3s2)c2c([N+](=O)[O-])nn(C)c(=O)c21 | inactive
62 | COc1cc(N2CCCC2)c(OC)cc1/C=c1/sc2nc3ccccc3n2c1=O | inactive
63 | COc1ccc(C2NC3=C(CCC3)C3(C#N)C(OC)(OC)N=C(N)C23C#N)cc1 (stereo not drawn) | inactive

Row | SMILES | outcome
64 | Cc1ccc(NC(=O)C2CCN(C(=O)NC3CCCCC3)CC2)cc1 | inactive
65 | CCCOCCOC(=O)c1[nH]c2c(c1C)C(=O)CC(c1cc(OC)ccc1OC)C2 (stereo not drawn) | inactive
66 | CCOP(=O)(c1ccccc1Cl)C1(O)CCCCC1 (stereo not drawn) | inactive
67 | CCCCCOc1ccc(C(=O)C(c2ccccc2)N2CCOCC2)cc1 (stereo not drawn) | inactive
68 | O=C(NC1CCN(Cc2ccccc2)CC1)C1CCN(S(=O)(=O)c2cccc3cccnc23)CC1 | inactive
69 | CCOc1cc(OCC)cc(C(=O)O)c1 | inactive
70 | COc1ccccc1NC(=O)CSc1nnc(-c2ccc(C)cc2)o1 | inactive
71 | Cc1nc(-c2cccc(N)c2)cs1 | inactive
72 | COc1ccc(CN2CC(C(=O)NCc3cccc(OC)c3)CC2=O)cc1 (stereo not drawn) | inactive
73 | O=C(N1CCCC1)N1CCN(c2ncnc3c(-c4ccc(Cl)cc4)nsc23)CC1 | inactive
74 | CCNc1nnc(-c2ccc(C)cc2)o1 | inactive
75 | COC(=O)CCn1nnc(-c2cccs2)n1 | inactive
76 | CC(C)c1ccc(OCc2nc(-c3ccccn3)no2)c(Br)c1 | inactive
77 | CN(C)c1ncc(C2=C(Cl)C(=O)C(N3CCCC3)=C(Cl)C2=O)s1 | inactive
78 | COc1ccc(C)cc1NC(=O)c1ccc(N(C)S(C)(=O)=O)cc1 | inactive
79 | COc1ccc(CCNc2nnc(Sc3nnnn3-c3ccccc3)s2)cc1OC | active
80 | CCOc1cc(/C=N/n2cnnc2)cc(Br)c1O | inactive
81 | CCOC(=O)CSc1nnc(CNC(=O)c2ccc(OC)cc2OC)n1-c1ccc(OC)cc1 | inactive
82 | O=C(c1cc(-c2ccc(F)cc2)on1)N1CCCC1 | inactive
83 | CCn1c(-c2ccco2)nc2ccccc21 | inactive

From PubChem BioAssay AID618 (Sanford-Burnham Center for Chemical Genomics, 2007)
